# About 410 targets per protein were measured; listed, in parts, are those with the strongest signals and a random draw of the rest.
# Legend:
# Test in all cases: glycan array binding signal (z-score within array); higher = stronger binding
# Conditions in all cases: glycan notation: IUPAC condensed, linker removed
# [1] = biological target: Fuc(a1-2)Gal(b1-3)GalNAc(b1-3)Gal
# Method in brief: (§1)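 Glycan array data were curated from 3228 arrays in the Consortium for Functional Glycomics database and kept only where the protein sequence was available. Glycan names were converted to IUPAC-condensed notation, and columns mapping to the same glycan were averaged. The binding signal is a within-array Z-score, averaged across arrays of the same protein sequence at different concentrations or buffers and across linkers. Negative Z-scores can be read as non-binding.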
# Fuc(a1-2)Gal(b1-3)GlcNAc = biological target: Fuc(a1-2)Gal(b1-3)GlcNAc
# Method in brief: as §1
# [2] = biological target: Fuc(a1-2)Gal(b1-3)GlcNAc(b1-3)[Gal(b1-4)GlcNAc(b1-6)]Gal(b1-4)Glc
# Method in brief: as §1
# [3] = biological target: Fuc(a1-2)Gal(b1-4)GlcNAc(b1-3)Gal(b1-4)GlcNAc(b1-3)Gal(b1-4)GlcNAc
# Method in brief: as §1
# [4] = biological target: Fuc(a1-2)Gal(b1-4)[Fuc(a1-3)]GlcNAc
# Method in brief: as §1
# [5] = biological target: Fuc(a1-2)Gal(b1-4)[Fuc(a1-3)]GlcNAc(b1-2)[Fuc(a1-2)Gal(b1-4)[Fuc(a1-3)]GlcNAc(b1-4)]Man(a1-3)[Fuc(a1-2)Gal(b1-4)[Fuc(a1-3)]GlcNAc(b1-2)Man(a1-6)]Man(b1-4)GlcNAc(b1-4)GlcNAc
# Method in brief: as §1
# [6] = biological target: Fuc(a1-2)[Gal(a1-3)]Gal(b1-3)GlcNAc
# Method in brief: as §1
# [7] = biological target: Fuc(a1-2)[Gal(a1-3)]Gal(b1-4)GlcNAc(b1-2)Man
# Method in brief: as §1
# [8] = biological target: Fuc(a1-2)[Gal(a1-3)]Gal(b1-4)GlcNAc(b1-6)GalNAc
# Method in brief: as §1
# [9] = biological target: Fuc(a1-2)[GalNAc(a1-3)]Gal(b1-4)GlcNAc(b1-2)Man(a1-3)[Fuc(a1-2)[GalNAc(a1-3)]Gal(b1-4)GlcNAc(b1-2)Man(a1-6)]Man(b1-4)GlcNAc(b1-4)GlcNAc
# Method in brief: as §1
# [10] = biological target: Fuc(a1-2)[GalNAc(a1-3)]Gal(b1-4)GlcNAc(b1-6)GalNAc
# Method in brief: as §1
# [11] = biological target: Fuc(a1-2)[GalNAc(a1-3)]Gal(b1-4)[Fuc(a1-3)]GlcNAc(b1-3)GalNAc
# Method in brief: as §1
# [12] = biological target: Fuc(a1-3)[Gal(b1-4)]GlcNAc(b1-3)Gal(b1-3)[Fuc(a1-4)]GlcNAc
# Method in brief: as §1
# [13] = biological target: Fuc(a1-3)[Gal(b1-4)]GlcNAc(b1-3)Gal(b1-4)[Fuc(a1-3)]GlcNAc
# Method in brief: as §1
# [14] = biological target: Fuc(a1-3)[Gal(b1-4)]GlcNAc(b1-3)Gal(b1-4)[Fuc(a1-3)]GlcNAc(b1-3)Gal(b1-4)[Fuc(a1-3)]GlcNAc
# Method in brief: as §1
# [15] = biological target: Fuc(a1-3)[GalNAc(b1-4)]GlcNAc
# Method in brief: as §1
# [16] = biological target: Gal(a1-3)Gal(b1-3)[Fuc(a1-4)]GlcNAc(b1-2)Man(a1-3)[Gal(a1-3)Gal(b1-3)[Fuc(a1-4)]GlcNAc(b1-2)Man(a1-6)]Man(b1-4)GlcNAc(b1-4)GlcNAc
# Method in brief: as §1
# [17] = biological target: Gal(a1-3)Gal(b1-4)GlcNAc(b1-6)GalNAc
# Method in brief: as §1
# Gal(a1-3)GalNAc = biological target: Gal(a1-3)GalNAc
# Method in brief: as §1
# [18] = biological target: Gal(a1-3)[Gal(a1-4)]Gal(b1-4)GlcNAc
# Method in brief: as §1
# Gal(a1-4)Gal(b1-4)Glc = biological target: Gal(a1-4)Gal(b1-4)Glc
# Method in brief: as §1
# [19] = biological target: Gal(b1-3)GalNAc(b1-4)Gal(b1-4)Glc
# Method in brief: as §1
# [20] = biological target: Gal(b1-3)GlcNAc(b1-2)Man(a1-3)[Gal(b1-3)GlcNAc(b1-2)Man(a1-6)]Man(b1-4)GlcNAc(b1-4)GlcNAc
# Method in brief: as §1
# [21] = biological target: Gal(b1-3)GlcNAc(b1-6)[Gal(b1-3)]GalNAc
# Method in brief: as §1
# Gal(b1-3)GlcNAc6S = biological target: Gal(b1-3)GlcNAc6S
# Method in brief: as §1
# [22] = biological target: Gal(b1-3)[Fuc(a1-4)]GlcNAc(b1-2)Man(a1-3)[Gal(b1-3)[Fuc(a1-4)]GlcNAc(b1-2)Man(a1-6)]Man(b1-4)GlcNAc(b1-4)[Fuc(a1-6)]GlcNAc
# Method in brief: as §1
# [23] = biological target: Gal(b1-3)[GlcNAc(b1-6)]GalNAc
# Method in brief: as §1
# [24] = biological target: Gal(b1-4)GalNAc(a1-3)[Fuc(a1-2)]Gal(b1-4)GlcNAc
# Method in brief: as §1
# Gal(b1-4)GlcNAc = biological target: Gal(b1-4)GlcNAc
# Method in brief: as §1
# [25] = biological target: Gal(b1-4)GlcNAc(b1-2)Man(a1-3)[GlcNAc(b1-2)Man(a1-6)]Man(b1-4)GlcNAc(b1-4)GlcNAc
# Method in brief: as §1
binder,measurement,setting,value
"AT5G01260(PC)(40) (Arabidopsis thaliana), Q9LFB0 (protein) MIGIGRTLTSSSPSKIILEDLPPGIYRYGTEIFTSVPRKTFHHIKFLRLDSAQSSRILKPVPLRSSSIKDSQVNVEDEEIEASNKTVRVRFQLRKECVFGEHFFIVGDDPVFGGLWDPETALPLNWSDGNVWTVDLDLPVGRLVEFKLLLKAQTGEILWQPGPNRALETWETNKTIRICEDWDNADLQMMIEEDFVPYTNISSIGSEDEDEVLGSVQQNSSVVAVENAGYVSDESAQNSSFSIQSEKTMEPSNGALTAREVIKEAMFTEEESPVLVPGLIPLSDLDNEQVEVINEGKAETFPEVDKKQEPKAERNKKAKVKAISLFEKSEQEAVKSVEQRQYNAVEEEQQRLETEPLGTPDVLFENDIQWGRRTLYKLLSNFRLF",glycan array binding signal (z-score),[1],-0.3
same,glycan array binding signal (z-score),Fuc(a1-2)Gal(b1-3)GlcNAc,-0.85
same,glycan array binding signal (z-score),[2],-0.343
same,glycan array binding signal (z-score),[3],-0.994
same,glycan array binding signal (z-score),[4],-0.291
same,glycan array binding signal (z-score),[5],0.175
same,glycan array binding signal (z-score),[6],0.172
same,glycan array binding signal (z-score),[7],-0.675
same,glycan array binding signal (z-score),[8],-0.256
same,glycan array binding signal (z-score),[9],-0.648
same,glycan array binding signal (z-score),[10],-0.387
same,glycan array binding signal (z-score),[11],7.04
same,glycan array binding signal (z-score),[12],0.431
same,glycan array binding signal (z-score),[13],-0.975
same,glycan array binding signal (z-score),[14],1.89
same,glycan array binding signal (z-score),[15],1.78
same,glycan array binding signal (z-score),[16],0.054
same,glycan array binding signal (z-score),[17],-0.159
same,glycan array binding signal (z-score),Gal(a1-3)GalNAc,2.32
same,glycan array binding signal (z-score),[18],9.44
same,glycan array binding signal (z-score),Gal(a1-4)Gal(b1-4)Glc,1.85
same,glycan array binding signal (z-score),[19],2.16
same,glycan array binding signal (z-score),[20],0.891
same,glycan array binding signal (z-score),[21],-0.659
same,glycan array binding signal (z-score),Gal(b1-3)GlcNAc6S,0.146
same,glycan array binding signal (z-score),[22],0.147
same,glycan array binding signal (z-score),[23],0.411
same,glycan array binding signal (z-score),[24],-0.618
same,glycan array binding signal (z-score),Gal(b1-4)GlcNAc,0.708
same,glycan array binding signal (z-score),[25],-0.702
